# PGC1a acetyl inh – lowers PGC1a acetylation signal in U2OS cells. inhibition, % at 15.6 µM. 0.17% of 350,000 active. AlphaScreen anti-acetyl-lysine; with virally co-expressed GCN5 acetyltransferase;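 active = every replicate shows inhibition of at least 40%; inconclusive = mean inhibition at least 40% but some replicate below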
# DENV2 CPE – inhibitors of DENV2 cytopathic effect | DENV2-infected cells, cytopathic effect rescue, plate reader | AID 651640 | 1.7% of 350,000 active | CPE inhibition, % at 9.99 µM; in the data active = CPE inhibition above about 20%, passing the limit was not always enough; inconclusive = no clear call, values can overlap the other calls; tested in BHK-21 cells
# CaV13 FRET inh – Primary screen for inhibitors of IQ motif and Ca2+-dependent inactivation inhibitor domain binding in CACNA1D, Förster resonance energy transfer in living cells, …; AID 743397; HEK cells, CFP/YFP FRET ICDI-IQ, plate reader, 10 min; percent FRET-ratio fall versus neutral wells; inhibition, % at 12.3 µM; 0.098% of 340,000 active;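 active = mean replicate inhibition of at least 30% and at least 1% of replicates passing that level; inconclusive = only one of the two criteria is met; inactive = neither criterion is met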
# GSIS activator – GLuc luminescence reporter in INS-1E cells, primary screen for activators of glucose-dependent secretion of insulin; INS-1E GLuc reporter insulin secretion, 2-3 h; activation, % at 16.6 µM; 0.61% of 370,000 active; AID 743287;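 active = lowest replicate activation of at least 40%, so every replicate reaches that level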
# ERAP1 HTS inh – blocks human ERAP1 aminopeptidase activity; Q9NZ08; inhibition, % at 10.7 µM; recombinant ERAP1, Leu-AMC fluorescence, 60 min; 0.15% of 340,000 active;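 active = mean replicate inhibition of at least 30%, or all replicates individually reaching that 30% level; inactive = mean below 30% and not every replicate reaching it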
# Target sequence (Q9NZ08 whole entry, looked up): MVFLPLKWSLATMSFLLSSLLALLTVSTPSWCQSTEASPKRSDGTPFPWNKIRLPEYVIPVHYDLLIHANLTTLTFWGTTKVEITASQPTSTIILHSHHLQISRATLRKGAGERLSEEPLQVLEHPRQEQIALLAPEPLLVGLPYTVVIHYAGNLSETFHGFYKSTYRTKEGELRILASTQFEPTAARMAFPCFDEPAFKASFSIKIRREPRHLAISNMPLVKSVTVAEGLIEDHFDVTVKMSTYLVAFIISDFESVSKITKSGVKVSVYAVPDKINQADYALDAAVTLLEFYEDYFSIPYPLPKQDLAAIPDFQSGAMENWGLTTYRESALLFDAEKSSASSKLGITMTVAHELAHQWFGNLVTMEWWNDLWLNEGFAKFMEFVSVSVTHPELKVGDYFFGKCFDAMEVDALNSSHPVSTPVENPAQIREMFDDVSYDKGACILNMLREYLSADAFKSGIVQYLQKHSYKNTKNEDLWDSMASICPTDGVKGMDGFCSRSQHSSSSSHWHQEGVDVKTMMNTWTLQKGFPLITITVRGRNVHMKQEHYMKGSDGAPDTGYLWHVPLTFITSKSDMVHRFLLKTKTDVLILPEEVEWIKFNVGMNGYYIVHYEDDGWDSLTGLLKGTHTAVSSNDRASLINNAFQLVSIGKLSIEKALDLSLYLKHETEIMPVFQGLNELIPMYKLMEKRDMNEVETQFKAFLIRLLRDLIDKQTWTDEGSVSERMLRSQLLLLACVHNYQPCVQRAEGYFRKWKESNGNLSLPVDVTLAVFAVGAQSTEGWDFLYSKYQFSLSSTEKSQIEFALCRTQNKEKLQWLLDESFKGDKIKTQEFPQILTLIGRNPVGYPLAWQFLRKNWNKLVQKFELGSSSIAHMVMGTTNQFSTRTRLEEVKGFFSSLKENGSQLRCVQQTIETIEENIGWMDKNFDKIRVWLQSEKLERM
# Ecoli rRNA inh – selective bacterial rRNA inhibition in E. coli. E. coli WT GFP vs humanized-ribosome RFP mutants, fluorescence, 24 h; active compounds read low; DMSO median 0, no signal -100. GFP signal change (wild-type ribosome), % (test concentration not listed). 1.6% of 350,000 active;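 active = significant combined selectivity score with lowered wild-type GFP, culture density cut under 30%, mutant RFP and density less affected; inactive = any of these conditions unmet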
# Numbers stand for hits; i = inactive; ? = inconclusive; nt = not tested or not shown. Sampled rows, rich in hits. Any-hit rate of the full collection: about 3.2%.
SMILES,PGC1a acetyl inh,DENV2 CPE,CaV13 FRET inh,GSIS activator,ERAP1 HTS inh,Ecoli rRNA inh
COc1cc(OC)cc(-c2nnc(SCc3c(F)cccc3Cl)o2)c1,i,i,i,i,i,-28
CCOc1ccccc1NC(=O)c1c(NC(=O)CCC(=O)O)sc2c1CCCCC2,i,i,i,i,i,i
C[C@H](CO)N1C[C@H](C)[C@H](CN(C)C(=O)Nc2cccc(C(F)(F)F)c2)OCc2ccccc2-c2c(n(C)c3ccccc23)C1=O,i,25,nt,i,i,i
COc1cc2ccccc2cc1C(=O)NC1CCC(C)CC1 (stereo not given),nt,i,i,i,i,i
CC(C)n1cnc2c(N(C)c3cccc(Cl)c3)nc(N(CCO)CCO)nc21,i,i,i,i,i,-33
CCCCC(=O)NC(=S)NNC(=O)CCc1ccccc1,i,i,i,i,i,i
CN(C)C(=O)[C@@H]1[C@@H](CO)[C@@H]2Cn3c(ccc(-c4ccccc4)c3=O)[C@H]1N2C(=O)C1CCC1,nt,i,nt,i,i,i
CCn1c(C)cc(C(=O)COC(=O)CNC(=O)c2ccco2)c1C,i,60.6,i,i,i,i
N#C[C@@H]1[C@H](c2ccccc2)[C@H](CO)N1C(=O)Cc1ccccc1,i,74,nt,i,i,i
O=C(C[C@H]1C[C@H]2c3cc(NC(=O)Cc4ccncc4)ccc3O[C@H]2[C@@H](CO)O1)NCc1cc(F)ccc1F,i,i,nt,i,i,i
NC(N)=N/N=C/c1ccc(OCc2ccccc2)c(OCc2ccccc2)c1,nt,i,i,438.6,i,i
CO[C@H]1CN(C)C(=O)c2ccc(NC(C)=O)cc2OC[C@@H](C)N(C(=O)CN2CCOCC2)C[C@H]1C,i,nt,nt,i,nt,i
CC(C)NC(=O)Nc1cccc2c1O[C@H](CN(C)Cc1ccc(C(=O)Nc3ccccc3N)cc1)[C@H](C)CN([C@@H](C)CO)C2=O,i,21,nt,i,i,i
O=C(C[C@H]1CC[C@H]2[C@@H](COC[C@@H](O)CN2C(=O)c2ccc(F)cc2)O1)NCCCN1CCOCC1,i,20.2,nt,i,i,i
C[C@H](CO)N1C[C@H](C)[C@@H](CN(C)Cc2ccc(C(F)(F)F)cc2)OCCCC[C@H](C)Oc2ccc(NS(=O)(=O)c3ccc(Cl)cc3)cc2C1=O,i,i,nt,i,i,i
CCN1[C@@H]2Cn3c(ccc(-c4cccnc4)c3=O)[C@H]1[C@@H](C(=O)NCc1ccccc1)[C@@H]2CO,i,i,nt,i,i,i
O=C(Cn1c(COc2ccccc2)nc2ccccc21)Nc1cc(Cl)cc(Cl)c1,nt,nt,i,68,nt,nt
O=C(CCl)Nc1ccc(S(=O)(=O)NC2=NCCCCC2)cc1,i,60,i,nt,i,i
O=C(N/N=C/c1ccncc1)NC1CCCCC1,nt,nt,i,i,i,i
CCN(CC)c1ccc(NC(=O)Nc2ccccc2)cc1,i,i,i,i,i,i
COC(=O)N1C(=O)[C@](c2ccsc2)(C(C)C)N1C(=O)OC,i,48,i,i,i,i
COc1ccc(NC(=O)Nc2ccc3c(c2)C(=O)N([C@@H](C)CO)C[C@@H](C)[C@@H](CN(C)CC2CCCCC2)OCCCC[C@@H](C)O3)cc1,i,i,nt,i,i,i
COc1ccc2c3c(n(C)c2c1)[C@H](CO)N(Cc1nccs1)CC31CN(C(=O)CN(C)C)C1,i,?,nt,i,i,i
O=C(Cc1ccncc1)NCC[C@H]1CC[C@H](NC(=O)Nc2ccc(Cl)cc2)[C@@H](CO)O1,i,i,nt,i,i,i
O=S(=O)(c1ccc(F)cc1)N1CC[C@@H]2[C@@H](CO)Nc3ccc(C#Cc4cccc(F)c4)cc3[C@@H]21,i,24,nt,i,i,i
SMILES,PGC1a acetyl inh,DENV2 CPE,CaV13 FRET inh,GSIS activator,ERAP1 HTS inh,Ecoli rRNA inh
Cc1cccc(NC(=S)NNC(=O)c2csc3c2CCC(C)C3)c1 (stereo not given),i,i,i,i,i,-40
COc1ccc(NC(=O)/C(Cl)=C(/Cl)S(=O)(=O)Cc2ccccc2)cn1,64.4,nt,nt,nt,nt,nt
O=C(C[C@H]1C=C[C@@H](NC(=O)c2ccncc2)[C@H](CO)O1)NCc1ccncn1,i,i,nt,i,i,i
CN1CCN(CCOc2ccc(-c3ccccc3)cc2)CC1,nt,48.9,i,i,i,i
O=C(Nc1ccc(C(=O)N2CCN(c3ccncc3)CC2)cc1)c1ccc(Br)o1,nt,23,i,i,i,i
CCOC(=O)Cc1csc(NC(=O)Cc2ccc(Br)cc2)n1,nt,i,i,i,i,i
CCc1nc2c(OCc3cccc(Cl)c3)cccn2c1N(C)C(=O)c1ccco1,i,23,i,i,i,i
C[C@H]1CN([C@@H](C)CO)C(=O)Cc2cc(NC(=O)Nc3ccc4c(c3)OCO4)ccc2O[C@@H]1CN(C)Cc1ccc(C(=O)O)cc1,i,nt,nt,i,i,i
C[C@H](CO)N1C[C@H](C)[C@@H](CN(C)Cc2ccc(C(=O)O)cc2)Oc2ccc(NC(=O)Nc3cccc4ccccc34)cc2CC1=O,i,77,nt,i,i,i
C[C@H]1CCCCO[C@@H](CN(C)C(=O)Nc2ccc(C(F)(F)F)cc2)[C@@H](C)CN([C@@H](C)CO)C(=O)c2cc(NC(=O)CCC(F)(F)F)ccc2O1,i,i,nt,i,i,i
Cc1ccc(S(=O)(=O)N[C@H]2CC[C@@H](CCNC(=O)C3CCCC3)O[C@H]2CO)cc1,i,i,nt,i,i,i
COc1cccc(CN2CCCCN3[C@@H](CO)[C@H](c4ccc(C#Cc5cccnc5)cc4)[C@@H]3C2)c1,i,?,nt,i,i,-17.8
Cc1ccc(S(=O)(=O)N(C)C[C@@H]2OCCCC[C@@H](C)Oc3ccc(NC(=O)NC4CCCCC4)cc3C(=O)N([C@@H](C)CO)C[C@@H]2C)cc1,i,i,nt,i,i,i
Cc1cc(/C=C(\C#N)C(=O)N2CCOCC2)c(C)n1C1CCCC1,nt,i,i,i,i,-22.0
COc1ccccc1NC(=O)N[C@H]1CC[C@H](CC(=O)N2CCC(Cc3ccccc3)CC2)O[C@H]1CO,i,i,nt,i,i,i
CC(C)(C)c1cc(/C=N/O)cc(C(C)(C)C)c1O,i,i,i,i,i,i
C[C@@H]1CN([C@H](C)CO)S(=O)(=O)c2ccc(C#Cc3ccccc3)cc2O[C@H]1CN(C)S(C)(=O)=O,i,i,nt,i,i,i
Cc1noc(C)c1S(=O)(=O)Nc1ccc2c(c1)CC(=O)N([C@@H](C)CO)C[C@H](C)[C@@H](CN(C)C(=O)Nc1ccc(F)cc1)O2,i,i,nt,i,i,i
C=CCn1c(O)c(N=NC(=O)CNC(=O)c2ccco2)c2ccccc21,nt,i,i,41.7,i,i
CC(C)C(NC(=O)CCNC(=O)c1ccc([N+](=O)[O-])cc1)c1nc2ccccc2[nH]1 (stereo not given),i,i,i,i,67,i
O=C(Cc1ccccc1)N1CC[C@H]2[C@H](CO)Nc3ccc(C4=CCCCC4)cc3[C@H]21,i,?,nt,i,nt,i
CN1C(C(=O)c2ccccc2)=C(N)c2ccccc2S1(=O)=O,i,i,i,i,i,-22.6
c1ccc(-c2csc(-c3ccc(-c4csnn4)cc3)n2)cc1,nt,54,i,i,i,i
O=C(c1ccccn1)N1CC(=O)N2[C@H](CO)[C@@H](c3ccc(C#Cc4ccccc4)cc3)[C@@H]2C1,i,51.9,nt,i,i,i
Clc1ccc2c(c1)c1cc(Cl)ccc1n2CN1CCOCC1,i,nt,nt,nt,nt,nt
